# According to the supplement of paper PMC6607015:
# Counter-ions that a name gives are not always drawn.
# What was measured:
# Conditions in all cases: compound concentration in added solution (µM; 5 µl added to 20 µl cells): 10; 18 h
# A431 [1] = assay: LBPA endosome anti-LBPA integrated intensity (sum per cell), Z-score; higher = more LBPA staining
# Summary of the method: (§1)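 HeLa MZ or A431 cells were plated at 3,500 per well in 20 µl over 5 µl of 10 µM compound solution in duplicate 384-well imaging plates and fixed in 4% PFA after 18 h. Staining used the 6C4 anti-LBPA antibody, filipin, propidium iodide and CellTracker green, with four 20× images captured per well. MetaXpress segmentation measured integrated LBPA or filipin intensity per cell, across the whole cell or inside LBPA endosomes, and AcuityXpress normalised these into Z-scores.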
# HeLa MZ [2] = assay: as above
# Summary of the method: as §1
# A431 [3] = assay: whole-cell filipin (free cholesterol) integrated intensity, Z-score; higher = more cholesterol staining
# Summary of the method: as §1
# HeLa MZ [4] = assay: as above
# Summary of the method: as §1
# A431 [5] = assay: filipin (cholesterol) integrated intensity within LBPA endosomes, Z-score; higher = more cholesterol in LBPA endosomes
# Summary of the method: as §1
# HeLa MZ [6] = assay: as above
# Summary of the method: as §1
SMILES,LBPA endosome anti-LBPA integrated intensity (z-score) (A431 [1]),LBPA endosome anti-LBPA integrated intensity (z-score) (HeLa MZ [2]),whole-cell filipin (z-score) (A431 [3]),whole-cell filipin (z-score) (HeLa MZ [4]),filipin (z-score) (A431 [5]),filipin (z-score) (HeLa MZ [6])
O=c1[nH]c2ccccc2n1CCCN1CCC(n2c(=O)[nH]c3cc(Cl)ccc32)CC1 [Domperidone],2.25,1.92,2.16,2.38,2.09,2.01
NCCCNCCSP(=O)(O)O [Amifostine],-0.621,-1,-0.901,-0.742,-0.572,-0.603
CC(CCc1ccccc1)NC(C)C(O)c1ccc(O)cc1 (centres undefined) [Nylidrin],0.233,1.33,0.218,-0.109,-0.121,0.184
CC[C@@H](CO)NC(=O)[C@@H]1C=C2c3cccc4[nH]cc(c34)C[C@H]2N(C)C1 [Methylergometrine maleate],-0.539,-1.25,-0.649,-0.308,-0.495,-0.637
CC(C)[N+](C)(CCC(C(N)=O)(c1ccccc1)c1ccccc1)C(C)C [Isopropamide iodide],-0.212,0.0469,0.00888,-0.577,-0.389,-0.451
C[C@]12N[C@H](Cc3ccccc31)c1ccccc12 [Dizocilpine maleate],-0.337,0.113,-0.302,-0.304,-0.361,-0.275
C=C1[C@@H]2CC[C@H]3[C@]4(C)C[C@H](O[C@@H]5O[C@H](CO)[C@@H](OS(=O)(=O)O)[C@H](OS(=O)(=O)O)[C@H]5OC(=O)CC(C)C)C[C@@H](C(=O)O)[C@H]4CC[C@]3(C2)[C@@H]1O [Atractyloside potassium salt],-0.439,-0.0672,-0.293,-0.252,-0.383,-0.47
Oc1ccc2c3c1O[C@H]1[C@@H](O)CC[C@@]4(O)[C@@H](C2)N(CC2CCC2)CC[C@]314 [Nalbuphine hydrochloride],-0.515,-0.32,-0.797,-0.749,-0.572,-0.371
COc1cc2c(cc1OC)C(C)NCC2 (centres undefined),-0.47,0.672,-0.808,-0.327,-0.528,-0.121
